Results taken from publication PMC7862700, “An all-to-all approach to the identification of sequence-specific readers for epigenetic DNA modifications on cytosine”.

How the values were obtained:
Experiment in all cases: DAPPL (digital affinity profiling via proximity ligation, sequencing); 10 mM Tris-HCl pH 7.5, 50 mM NaCl, 1 mM DTT, 4% glycerol, room temperature, 30 min; GST-TFs on glutathione beads, 16-mer random dsDNA library, 0.1% formaldehyde crosslink after washing; high values mean tight binding
Conditions in all cases: protein: recombinant; tags: N-terminal GST; dsDNA, one strand shown
[1] = target: T1, FLI1 (Homo sapiens, UniProt Q01543 1-452)
T1 sequence: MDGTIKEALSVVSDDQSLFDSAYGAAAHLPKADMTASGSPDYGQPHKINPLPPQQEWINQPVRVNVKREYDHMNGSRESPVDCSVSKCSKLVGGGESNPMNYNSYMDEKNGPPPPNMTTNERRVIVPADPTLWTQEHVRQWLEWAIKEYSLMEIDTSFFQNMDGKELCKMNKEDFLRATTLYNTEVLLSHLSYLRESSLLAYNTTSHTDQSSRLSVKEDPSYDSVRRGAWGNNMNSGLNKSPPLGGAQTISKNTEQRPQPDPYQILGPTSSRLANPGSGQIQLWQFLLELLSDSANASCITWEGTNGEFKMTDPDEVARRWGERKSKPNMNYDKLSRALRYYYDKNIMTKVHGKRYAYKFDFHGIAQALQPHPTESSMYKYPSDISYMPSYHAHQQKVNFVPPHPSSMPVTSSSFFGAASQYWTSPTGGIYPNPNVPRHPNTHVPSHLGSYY
Summary of the method: (§1)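 Human transcription factors were made in yeast as GST fusions, captured on glutathione beads and barcoded with DNA. With a tag-only sample included, the pool was incubated with 200 nmole of a random double-stranded 16-mer DNA library in Tris/NaCl/DTT/glycerol buffer at room temperature for 30 min, then crosslinked with 0.1% formaldehyde after washing, ligated by proximity, amplified and sequenced. For binding signal, each hexamer's read frequency for a factor is divided by its frequency for the tag-only sample.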

[2] = target: T2, ELK1 (Homo sapiens, UniProt P19419 1-428)
T2 sequence: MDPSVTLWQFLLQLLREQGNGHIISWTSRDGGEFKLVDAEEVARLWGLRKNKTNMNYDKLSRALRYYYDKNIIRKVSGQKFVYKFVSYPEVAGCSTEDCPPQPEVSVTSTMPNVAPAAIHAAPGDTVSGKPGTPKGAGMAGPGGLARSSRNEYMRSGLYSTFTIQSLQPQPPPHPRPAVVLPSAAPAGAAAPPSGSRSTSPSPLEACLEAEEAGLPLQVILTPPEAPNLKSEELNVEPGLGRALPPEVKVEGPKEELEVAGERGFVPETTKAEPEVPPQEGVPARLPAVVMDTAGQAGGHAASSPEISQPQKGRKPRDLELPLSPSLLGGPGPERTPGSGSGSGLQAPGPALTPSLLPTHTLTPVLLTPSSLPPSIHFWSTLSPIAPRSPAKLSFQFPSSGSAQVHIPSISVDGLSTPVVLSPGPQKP
Summary of the method: as §1

[3] = target: T3, GABPA (Homo sapiens, UniProt Q06546 1-454)
T3 sequence: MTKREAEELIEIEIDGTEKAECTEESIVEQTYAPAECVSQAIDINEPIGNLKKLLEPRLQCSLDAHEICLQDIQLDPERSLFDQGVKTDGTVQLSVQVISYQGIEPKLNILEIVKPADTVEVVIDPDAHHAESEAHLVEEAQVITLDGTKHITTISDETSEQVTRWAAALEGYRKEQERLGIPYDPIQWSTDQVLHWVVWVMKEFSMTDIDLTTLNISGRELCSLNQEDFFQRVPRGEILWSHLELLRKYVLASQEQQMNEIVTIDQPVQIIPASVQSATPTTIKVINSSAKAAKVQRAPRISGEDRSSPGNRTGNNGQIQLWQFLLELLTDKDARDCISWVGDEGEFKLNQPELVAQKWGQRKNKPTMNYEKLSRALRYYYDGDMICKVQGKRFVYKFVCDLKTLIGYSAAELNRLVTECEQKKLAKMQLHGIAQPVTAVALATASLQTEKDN
Summary of the method: as §1

[4] = target: T4, ERG (Homo sapiens, UniProt P11308 1-479)
T4 sequence: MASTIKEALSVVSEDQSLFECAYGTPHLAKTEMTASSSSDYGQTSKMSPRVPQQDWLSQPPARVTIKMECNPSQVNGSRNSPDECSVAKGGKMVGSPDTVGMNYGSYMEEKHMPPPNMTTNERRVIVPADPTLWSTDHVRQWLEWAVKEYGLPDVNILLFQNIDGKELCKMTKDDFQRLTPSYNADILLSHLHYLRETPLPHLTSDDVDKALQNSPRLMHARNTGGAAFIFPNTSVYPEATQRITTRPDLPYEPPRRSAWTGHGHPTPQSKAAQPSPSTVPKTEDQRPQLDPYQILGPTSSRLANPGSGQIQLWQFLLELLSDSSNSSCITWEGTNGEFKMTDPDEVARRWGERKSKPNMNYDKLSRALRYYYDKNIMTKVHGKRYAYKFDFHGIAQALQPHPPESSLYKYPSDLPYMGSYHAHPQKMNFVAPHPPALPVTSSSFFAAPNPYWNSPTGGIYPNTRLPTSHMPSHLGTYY
Summary of the method: as §1

[5] = target: ELF1 (Homo sapiens, UniProt P32519 1-619)
ELF1, sequence (P32519 whole entry): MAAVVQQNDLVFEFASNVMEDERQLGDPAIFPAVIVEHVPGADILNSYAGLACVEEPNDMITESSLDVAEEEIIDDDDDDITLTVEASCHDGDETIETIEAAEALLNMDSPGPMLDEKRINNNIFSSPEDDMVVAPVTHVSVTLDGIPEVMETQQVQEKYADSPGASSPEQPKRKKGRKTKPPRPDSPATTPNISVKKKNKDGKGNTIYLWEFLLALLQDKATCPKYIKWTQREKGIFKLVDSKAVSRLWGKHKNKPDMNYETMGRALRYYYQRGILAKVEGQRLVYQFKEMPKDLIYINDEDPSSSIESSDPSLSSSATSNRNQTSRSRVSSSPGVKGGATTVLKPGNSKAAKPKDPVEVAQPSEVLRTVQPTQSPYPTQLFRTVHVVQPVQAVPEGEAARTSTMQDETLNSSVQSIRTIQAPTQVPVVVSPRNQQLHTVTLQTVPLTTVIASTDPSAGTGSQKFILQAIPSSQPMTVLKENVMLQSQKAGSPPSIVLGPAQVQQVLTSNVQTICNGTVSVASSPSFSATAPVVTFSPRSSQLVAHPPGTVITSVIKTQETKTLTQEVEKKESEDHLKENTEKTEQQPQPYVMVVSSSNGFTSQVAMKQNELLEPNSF
Summary of the method: as §1

[6] = target: T5, EHF (Homo sapiens, UniProt Q9NZC4 1-300)
T5 sequence: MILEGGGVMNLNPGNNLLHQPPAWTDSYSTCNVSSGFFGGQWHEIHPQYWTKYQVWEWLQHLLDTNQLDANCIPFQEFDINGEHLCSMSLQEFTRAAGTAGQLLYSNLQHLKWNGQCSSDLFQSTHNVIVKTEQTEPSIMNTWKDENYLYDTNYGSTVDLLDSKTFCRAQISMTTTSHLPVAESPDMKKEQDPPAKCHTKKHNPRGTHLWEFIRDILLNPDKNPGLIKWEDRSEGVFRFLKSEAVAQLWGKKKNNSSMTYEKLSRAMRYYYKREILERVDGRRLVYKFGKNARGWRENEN
Summary of the method: as §1

[7] = target: SPI1 (Homo sapiens, UniProt P17947 1-270)
Summary of the method: as §1

[8] = target: SPIB (Homo sapiens, UniProt Q01892 1-262)
SPIB, sequence (Q01892 whole entry): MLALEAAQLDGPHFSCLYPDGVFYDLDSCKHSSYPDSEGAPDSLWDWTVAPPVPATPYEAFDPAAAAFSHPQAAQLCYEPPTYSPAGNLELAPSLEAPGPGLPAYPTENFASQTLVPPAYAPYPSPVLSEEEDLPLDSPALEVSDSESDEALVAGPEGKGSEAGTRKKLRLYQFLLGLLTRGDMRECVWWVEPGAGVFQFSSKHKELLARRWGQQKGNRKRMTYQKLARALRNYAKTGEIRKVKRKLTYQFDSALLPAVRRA
Summary of the method: as §1

[9] = target: T6, ELK3 (Homo sapiens, UniProt P41970 1-407)
T6 sequence: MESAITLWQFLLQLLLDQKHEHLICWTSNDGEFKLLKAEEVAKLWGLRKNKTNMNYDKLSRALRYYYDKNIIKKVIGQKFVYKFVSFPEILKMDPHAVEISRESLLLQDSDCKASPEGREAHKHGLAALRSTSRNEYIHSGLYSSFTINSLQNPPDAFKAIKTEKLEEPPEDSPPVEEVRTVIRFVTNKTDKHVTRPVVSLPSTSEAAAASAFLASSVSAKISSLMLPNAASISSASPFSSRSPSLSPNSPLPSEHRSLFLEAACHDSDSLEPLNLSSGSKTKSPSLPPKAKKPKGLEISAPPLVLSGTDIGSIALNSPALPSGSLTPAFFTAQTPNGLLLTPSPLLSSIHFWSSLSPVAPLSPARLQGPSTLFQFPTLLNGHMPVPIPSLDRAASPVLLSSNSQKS
Summary of the method: as §1

Row | Sequence | binding signal [1] | binding signal [2] | binding signal [3] | binding signal [4] | binding signal [5] | binding signal [6] | binding signal [7] | binding signal [8] | binding signal [9]
1 | ATCACT | 1.19 fold enrichment (6-mer frequency, TF over GST control) | 1.16 fold enrichment (6-mer frequency, TF over GST control) | 1.19 fold enrichment (6-mer frequency, TF over GST control) | 1.28 fold enrichment (6-mer frequency, TF over GST control) | 1.34 fold enrichment (6-mer frequency, TF over GST control) | 1.15 fold enrichment (6-mer frequency, TF over GST control) | 1.32 fold enrichment (6-mer frequency, TF over GST control) | 1.38 fold enrichment (6-mer frequency, TF over GST control) | 1.18 fold enrichment (6-mer frequency, TF over GST control)
2 | ACCAAC | 1.19 fold enrichment (6-mer frequency, TF over GST control) | 1.36 fold enrichment (6-mer frequency, TF over GST control) | 1.23 fold enrichment (6-mer frequency, TF over GST control) | 1.15 fold enrichment (6-mer frequency, TF over GST control) | 1.24 fold enrichment (6-mer frequency, TF over GST control) | 1.18 fold enrichment (6-mer frequency, TF over GST control) | 1.19 fold enrichment (6-mer frequency, TF over GST control) | 1.12 fold enrichment (6-mer frequency, TF over GST control) | 1.18 fold enrichment (6-mer frequency, TF over GST control)
3 | CGACAT | 1.37 fold enrichment (6-mer frequency, TF over GST control) | 1.23 fold enrichment (6-mer frequency, TF over GST control) | 1.25 fold enrichment (6-mer frequency, TF over GST control) | 1.31 fold enrichment (6-mer frequency, TF over GST control) | 1.25 fold enrichment (6-mer frequency, TF over GST control) | 1.26 fold enrichment (6-mer frequency, TF over GST control) | 1.27 fold enrichment (6-mer frequency, TF over GST control) | 1.3 fold enrichment (6-mer frequency, TF over GST control) | 1.4 fold enrichment (6-mer frequency, TF over GST control)
4 | TTGCTC | 1.35 fold enrichment (6-mer frequency, TF over GST control) | 1.4 fold enrichment (6-mer frequency, TF over GST control) | 1.37 fold enrichment (6-mer frequency, TF over GST control) | 1.26 fold enrichment (6-mer frequency, TF over GST control) | 1.28 fold enrichment (6-mer frequency, TF over GST control) | 1.3 fold enrichment (6-mer frequency, TF over GST control) | 1.3 fold enrichment (6-mer frequency, TF over GST control) | 1.25 fold enrichment (6-mer frequency, TF over GST control) | 1.01 fold enrichment (6-mer frequency, TF over GST control)
5 | GGCCTA | 1.15 fold enrichment (6-mer frequency, TF over GST control) | 1.22 fold enrichment (6-mer frequency, TF over GST control) | 1.31 fold enrichment (6-mer frequency, TF over GST control) | 1.37 fold enrichment (6-mer frequency, TF over GST control) | 1.3 fold enrichment (6-mer frequency, TF over GST control) | 1.23 fold enrichment (6-mer frequency, TF over GST control) | 1.03 fold enrichment (6-mer frequency, TF over GST control) | 1.04 fold enrichment (6-mer frequency, TF over GST control) | 1.1 fold enrichment (6-mer frequency, TF over GST control)
6 | ACTTGT | 1.27 fold enrichment (6-mer frequency, TF over GST control) | 1.35 fold enrichment (6-mer frequency, TF over GST control) | 1.29 fold enrichment (6-mer frequency, TF over GST control) | 1.15 fold enrichment (6-mer frequency, TF over GST control) | 1.29 fold enrichment (6-mer frequency, TF over GST control) | 1.31 fold enrichment (6-mer frequency, TF over GST control) | 1.3 fold enrichment (6-mer frequency, TF over GST control) | 1.45 fold enrichment (6-mer frequency, TF over GST control) | 1.31 fold enrichment (6-mer frequency, TF over GST control)
7 | GCTTAT | 1.33 fold enrichment (6-mer frequency, TF over GST control) | 1.21 fold enrichment (6-mer frequency, TF over GST control) | 1.28 fold enrichment (6-mer frequency, TF over GST control) | 1.18 fold enrichment (6-mer frequency, TF over GST control) | 1.28 fold enrichment (6-mer frequency, TF over GST control) | 1.12 fold enrichment (6-mer frequency, TF over GST control) | 1.3 fold enrichment (6-mer frequency, TF over GST control) | 1.31 fold enrichment (6-mer frequency, TF over GST control) | 1.16 fold enrichment (6-mer frequency, TF over GST control)
